Structures can show the parent of a compound that is named as a salt. In all, about 2,800 compounds were measured (“cell viability relative to vehicle”: median about 0.98, lowest 2% from about 0.45 on). The sample holds the lowest values, similar compounds and a random draw of the others, so the mix is not that of the screen.

Here are results for 72 molecules from the supplement of paper PMC10600219.

The test system of this assay is NCI-H2228 alectinib-DTP. The experiment in a line: cell viability relative to vehicle (fraction of vehicle); NCI-H2228 is an ALK-positive lung cancer line and DTP means drug-tolerant persister; higher = less growth inhibition. Particulars: 100 nM; treatment time 6 days. An outline of the steps:
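Each value is viability relative to vehicle-treated cells, measured as ATP with the CellTiter-Glo 3D Cell Viability Assay. Parental NCI-H2228 cells and drug-tolerant persisters (1000 nM targeted drug, 13 days) in 384-well plates received the 3114-agent TargetMol anti-cancer compound library at 100 nM, or DMSO, and were read 6 days later.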
Consider `C[C@H](O)[C@@H](O)[C@@H](O)[C@H](O)C=O` [L-(-)-Fucose], for which the cell viability turned out to be 1.09.
Under `O=C(O)c1ccc(S(=O)(=O)N(Cc2ccc(OC(F)(F)F)cc2)c2ncc(C(F)(F)F)cc2Cl)cc1` stands 0.969.
`O=C(Nc1ccc2[nH]nc(-c3ccncc3)c2c1)[C@@H]1CCN(CC(=O)N2CCN(c3ccc(-c4ncccn4)cc3)CC2)C1` had a cell viability of 0.831.
As for `COc1ccccc1C(=O)Nc1cc2c(cc1N1CCCCC1)n(C)c(=O)n2C`, the figure is 0.977.
Under `CC(=O)O[C@H](CC=C(C)C)C1=CC(=O)c2c(O)ccc(O)c2C1=O` [Acetyl shikonin] stands 1.05; under `Cc1nc(Nc2ccc(F)cc2)nc(N2CCc3ccccc3C2C)c1C` (configuration not stated) [Revaprazan hydrochloride], 0.852; under `Cc1ccc(C(=O)Nc2cccc(C(F)(F)F)c2)cc1Nc1nc(-c2cccnc2)nc2c1cnn2C`, 0.974.
Regarding `Cc1cc(Nc2ncc3c(n2)N(C)C(=O)N(c2cc(NC(=O)c4cccc(C(F)(F)F)c4)ccc2C)C3)n(C)n1` [Pluripotin], the cell viability came to 0.301.
Under `Cc1cc(C(=O)Nc2cccc(C(=O)Nc3cccc(C(F)(F)F)c3)c2)on1` stands 1.1; under `COc1cc2nccc(Oc3ccc(NC(=O)c4cn(C(C)C)c(=O)n(-c5ccc(F)cc5)c4=O)cc3F)c2cc1OC`, 0.893.
In the case of `COC1(c2sc3c(N4CCOCC4)nc(-c4cnc(N)nc4)nc3c2C)COC1`, the cell viability was found to be 0.496.
Under `Cc1c(CN2CCN(C(=O)[C@H](C)O)CC2)sc2c(N3CCOCC3)nc(-c3cnc(N)nc3)nc12` [Apitolisib] stands 0.434; under `Cc1c(CN2CCN(S(C)(=O)=O)CC2)sc2c(N3CCOCC3)nc(-c3cnc(N)nc3)nc12`, 0.514.
As for `CONC(=O)c1ccccc1Nc1cc(Nc2cc(C)nn2C(C)C)ncc1Cl`, the figure is 0.889; as for `CN(C)CCCOc1ccc(-c2ccc3ncc4c(c3c2)n(C2CCOCC2)c(=O)n4C)cn1`, 0.878.
As for `Nc1ccc(-c2ccc3ncc4ccc(=O)n(-c5cccc(C(F)(F)F)c5)c4c3c2)cn1` [Torin 2], the figure is 0.414; as for `CCC(=O)N1CCN(c2ccc(-n3c(=O)ccc4cnc5ccc(-c6cnc7ccccc7c6)cc5c43)cc2C(F)(F)F)CC1` [Torin 1], 0.437; as for `COc1ccc(-c2ccc3ncc4c(c3c2)n(-c2ccc(N3CCNCC3)c(C(F)(F)F)c2)c(=O)n4C)cn1`, 0.373.
With `CC(C)n1c(=O)n(C)c2cnc3cc(F)c(-c4ccc(OCCCN5CCCCC5)nc4)cc3c21`, the cell viability is 0.883.
Under `CCC(=O)N1CC[C@H](Nc2ncnc3c2CN(c2cnc(OC)c(C(F)(F)F)c2)CC3)C1` [Leniolisib] stands 0.904.
Under `Cn1cc(C2=C(c3cccc(N)c3)C(=O)NC2=O)c2ccccc21` stands 0.932.
As for `Cc1nc2cccc(N)c2c(=O)n1C1CCC(=O)NC1=O` (configuration not stated) [Avadomide], the figure is 0.982; as for `O=C([O-])CN(CCN(CC(=O)[O-])CC(=O)O)CC(=O)[O-].[Na+].[Na+].[Na+]` [Edetate Trisodium], 1.15.
In the case of `O=C(NO)c1cnc(NC2(c3ccccc3)CC2)nc1`, the cell viability was determined as 1.01.
Under `C=CC(=O)Nc1cccc(Oc2nc(Nc3ccc(N4CCN(C)CC4)c(F)c3)nc3[nH]ccc23)c1` [Avitinib] stands 0.747; under `O=C(O)c1ccc2c(c1)C(=O)c1ccccc1C2=O`, 1.08; under `O=c1cc(-c2ccc(O[C@@H]3O[C@H](CO)[C@@H](O)[C@H](O)[C@H]3O)cc2)oc2cc(O)c([C@@H]3O[C@H](CO)[C@@H](O)[C@H](O)[C@H]3O[C@@H]3OC[C@H](O)[C@H](O)[C@H]3O)c(O)c12` [Vaccarin], 0.919.
As for `C[C@H]1COC2(CCN(c3nc(=O)c4cc(C(F)(F)F)cc([N+](=O)[O-])c4s3)CC2)O1`, the figure is 1.05; as for `CC(=O)NC(Cc1ccccc1)C(=O)O` (configuration not stated) [Afalanine], 0.984.
Under `CC(NC(=O)C(Cc1ccccc1)NC(=O)OCc1ccccc1)C(=O)CF` (configuration not stated) stands 0.979.
For the molecule `COC[C@H](NC(=O)c1cnc(C)s1)C(=O)N[C@@H](COC)C(=O)N[C@@H](Cc1ccccc1)C(=O)[C@@]1(C)CO1` [Oprozomib], the cell viability was found to be 0.371.
As for `Cc1cc(F)c(C(=O)Nc2cccc(-c3nncn3C(C)C)n2)cc1-n1cnc(C2CC2)c1` [Selonsertib], the figure is 0.918; as for `O=c1[nH]c(=O)n([C@@H]2O[C@H](CO)[C@@H](O)[C@H]2O)cc1F` [5-Fluorouridine], 0.837; as for `Cn1nccc1Nc1nccc(-c2cc3c(s2)C(C)(C)N(CCN2CCOCC2)C3=O)n1`, 1.06.
Under `Cc1nc(-c2cn3c(n2)-c2ccc(-c4cnn(C(C)(C)C(N)=O)c4)cc2OCC3)n(C(C)C)n1` [Taselisib] stands 0.425.
Under `CC(C)n1ncnc1-c1cn2c(n1)-c1ccc(O[C@@H](C)C(N)=O)cc1OCC2` stands 0.717; under `O[C@H]1[C@H]2c3cc4c(cc3CN3CCC(=C[C@@H]1O)[C@H]23)OCO4` [Lycorine chloride], 0.966; under `CC(=O)N[C@H]1CSSC[C@@H](C(N)=O)NC(=O)[C@H](C(C)C)NC(=O)[C@H](C)NC(=O)[C@H](Cc2c[nH]cn2)NC1=O` [Exherin trifluoroacetate], 1.11.
With `COc1cc2c(NC3CCN(C(C)C)CC3)nc(C3CCCCC3)nc2cc1OCCCN1CCCC1`, the cell viability was found to be 1.15.
Under `N[C@@H](CCCCNC(=O)C(F)(F)F)C(=O)O` [N-6-Trifluoroacetyl-L-lysine] stands 0.966; under `Cc1ncc(NC(=O)c2ccc(CN3CCN(C)CC3)c(C(F)(F)F)c2)cc1Nc1nccc(-c2cccnc2)n1` [Flumatinib], 1.15.
`Cc1ccc(C(=O)Nc2ccc(CN3CCN(C)CC3)c(C(F)(F)F)c2)cc1C#Cc1cnc2[nH]ncc2c1` [GZD824 Dimesylate] gave a cell viability of 0.33.
As for `CCN1CCN(Cc2ccc(NC(=O)c3ccc(C)c(NC(=O)c4cncc(-c5cccs5)c4)c3)cc2C(F)(F)F)CC1`, the figure is 0.789.
`Cc1ccc(C(=O)Nc2ccc(CN3CCN(C)CC3)c(C(F)(F)F)c2)cc1C#Cc1cnc2cccnn12` [Ponatinib]: the cell viability came out at 0.834.
As for `Cc1ccc(C(=O)Nc2ccc(CN3CCN(C)CC3)c(C(F)(F)F)c2)cc1C#Cc1cnc2[nH]ncc2c1`, the cell viability was determined as 0.423.
Under `CS(=O)(=O)Nc1ccc([N+](=O)[O-])cc1OC1CCCCC1` stands 1.12.
As for `Cc1ccc(/C(=C\CN2CCCC2)c2ccccn2)cc1` [Triprolidine hydrochloride], the figure is 1.18; as for `C/C(=N\NC(=S)N1CCC1)c1ccccn1`, 0.362.
Under `S=C(N/N=C1/CCCc2cccnc21)N1CCN(c2ccccn2)CC1` stands 1.09; under `Cn1c(O)c(C2=c3ccccc3=NC2=O)c2ccccc21` [Methylisoindigotin], 0.85.
As for `CC(C)=CCc1cc2c(cc1O)oc(=O)c1c3ccc(O)cc3oc21` [Psoralidin], the cell viability turned out to be 1.15.
As for `COc1ccc(C[C@H](NC(=O)[C@H](C)NC(=O)CN2CCOCC2)C(=O)N[C@@H](Cc2ccccc2)C(=O)C2(C)CO2)cc1` (stereo in doubt), the figure is 1.03; as for `CC(C)c1nc(CN(C)C(=O)N[C@@H](CCN2CCOCC2)C(=O)N[C@H](CC[C@H](Cc2ccccc2)NC(=O)OCc2cncs2)Cc2ccccc2)cs1` [Cobicistat], 1.02; as for `CC(C)C[C@H](NC(=O)[C@H](CCc1ccccc1)NC(=O)CN1CCOCC1)C(=O)N[C@@H](Cc1ccccc1)C(=O)N[C@@H](CC(C)C)C(=O)[C@@]1(C)CO1` [Carfilzomib], 0.116.
Under `N[C@@H](CSCCB(O)O)C(=O)O` stands 0.835; under `O=C(O)Cn1c2c(c3cc(F)ccc31)CN(C(=O)c1cccc3ccccc13)CC2` [Setipiprant], 1.18; under `CC(C)(C)c1ccc(C(=O)NC(=S)Nc2ccc(N)cc2)cc1` [Tenovin3], 0.734.
Under `CCCCCCCCCCCCCC(=S)NCCCC[C@H](NC(=O)OCc1ccccc1)C(=O)Nc1ccccc1` [Thiomyristoyl] stands 1.11.
As for `C/C=C1\NC(=O)[C@H]2CSSCC/C=C/[C@H](CC(=O)N[C@H](C(C)C)C(=O)N2)OC(=O)[C@H](C(C)C)NC1=O` [Romidepsin], the cell viability was determined as 0.116.
Under `O=c1nc(N2CCN(CC3CCCCC3)CC2)sc2c([N+](=O)[O-])cc(C(F)(F)F)cc12` stands 0.985; under `CCC(Sc1nnc2c(n1)[nH]c1ccccc12)C(=O)N1c2ccccc2Sc2ccccc21` (configuration not stated) [Inauhzin], 1.06.
On to `CC[C@@]1(O)C(=O)OCc2c1cc1n(c2=O)Cc2cc3c(CN(C)C)c(O)ccc3nc2-1` [Topotecan hydrochloride], for which the cell viability came to 0.245.
As for `CC[C@@]1(O)C(=O)OCc2c1cc1n(c2=O)Cc2cc3cc(O)ccc3nc2-1` [10-Hydroxycamptothecin], the figure is 0.304.
As for `CCc1c2c(nc3ccc(OC(=O)N4CCC(N5CCCCC5)CC4)cc13)-c1cc3c(c(=O)n1C2)COC(=O)[C@]3(O)CC` [Irinotecan], the figure is 1.07.
In the case of `CC[C@@]1(O)C(=O)OCc2c1cc1n(c2=O)Cc2cc3cc(O)ccc3nc2-1` [Hydroxy Camptothecine], the cell viability worked out at 0.255.
As for `CCc1c2c(nc3ccc(O)cc13)-c1cc3c(c(=O)n1C2)COC(=O)[C@]3(O)CC`, the figure is 0.263.
Under `CCc1c2c(nc3ccc(OC(=O)N4CCC(N5CCCCC5)CC4)cc13)-c1cc3c(c(=O)n1C2)COC(=O)[C@]3(O)CC` [Irinotecan hydrochloride trihydrate] stands 1.05; under `COc1ccc(S(=O)(=O)NCc2ccc(C(=O)NCCc3ccc(Cl)cn3)cc2)cc1`, 1.14.
As for `CN1CCN(c2ccc(C(=O)Nc3cc(-c4cccc(NS(=O)(=O)c5ccccc5)c4)[nH]n3)cc2)CC1`, the figure is 0.98; as for `CC(C)Cc1ccc(-c2nc(-c3ccc(CN4CC(C(=O)O)C4)c(F)c3)no2)cc1` [S1p-receptor-agonist-1], 1.03.
Consider `OC(CCN1CCCCC1)(c1ccccc1)C1CCCCC1` (racemic) [DL-trihexyphenidyl hydrochloride], for which the cell viability is 0.964.
Under `CCCC[S+]([O-])c1sc2nc(-c3cccs3)cc(-c3ccccc3)c2c1N` (configuration not stated) stands 1.
